# Reference: PubChem BioAssay (EPA / NIEHS)
# Several values for one entry are separate records, joined by “and”; a condition that tells them apart may be missing. Identical values can stand only once. Results filed as inconclusive are left out. Some structures have more than one record in an assay (separate samples or runs), and their calls can disagree. Activity calls are given as the source filed them. How the source made its calls, unless noted: active means hit-call score of the fitted dose curve at least 0.9, where 1 is the maximum; inconclusive means response in the unintended direction; inactive means score below 0.9.
# What was measured:
# [1] = target: Cellular tumor antigen p53 (Homo sapiens) (UniProt P04637); experiment: TOX21_p53_BLA_p2_ratio: Tox21 HCT-116 p53 Agonism Beta-lactamase Assay, Ratio, Phase 2 (AID 2283592)
# Method in brief: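 HCT116 cells carrying a p53-responsive beta-lactamase reporter were plated, incubated 5 h at 37C, then dosed with compounds in DMSO (217-fold dilution) for 16 h. CCF4-AM substrate was added for 2 h at room temperature; the 460/530 nm emission ratio gave gain-of-signal activity relative to DMSO.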
# [2] = target: Cellular tumor antigen p53 (Homo sapiens) (UniProt P04637); experiment: TOX21_p53_BLA_p3_ratio: Tox21 HCT-116 p53 Agonism Beta-lactamase Assay, Ratio, Phase 3 (AID 2283596)
# Method in brief: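 HCT116 p53-bla cells (4000/well) given compound in DMSO (217-fold dilution) after 5 h, incubated 16 h at 37C. CCF4-AM substrate 2 h at room temperature; 460/530 nm emission ratio, gain fitted against DMSO.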
# [3] = target: Cellular tumor antigen p53 (Homo sapiens) (UniProt P04637); experiment: TOX21_p53_BLA_p5_ratio: Tox21 HCT-116 p53 Agonism Beta-lactamase Assay, Ratio, Phase 5 (AID 2283599)
# Method in brief: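 HCT-116 p53-bla cells (4000/well) plated 5 h, dosed with compound (217-fold DMSO dilution) for 16 h at 37 C; CCF4-AM substrate 2 h at room temperature. Activity is the 460/530 nm emission ratio (405 nm excitation), fitted in gain-of-signal direction versus DMSO.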
# [4] = TOX21_p53_BLA_p4_viability: Viability Assessment in the Tox21 HCT-116 p53 Agonism Beta-lactamase Assay, Phase 4 (AID 2283597);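 further: hits lower the luminescence signal meaning cytotoxicity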
# Method in brief: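 HCT116 p53-bla cells (4000/well) rested 5 h at 37C, then received compounds in DMSO (217-fold dilution) for 16 h at 37C, 5% CO2. CellTiter-Glo was added after the CCF4-AM read, and luminescence was read after 30 min at room temperature.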
# [5] = target: Cellular tumor antigen p53 (Homo sapiens) (UniProt P04637); experiment: TOX21_p53_BLA_p4_ratio: Tox21 HCT-116 p53 Agonism Beta-lactamase Assay, Ratio, Phase 4 (AID 2283601)
# Method in brief: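 HCT-116 p53 beta-lactamase reporter cells (4000/well) preincubated 5 h, then compound (217-fold dilution of DMSO stock) for 16 h at 37C. CCF4-AM substrate added 2 h at room temperature; 460/530 nm emission ratio fitted upward versus DMSO.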
# [6] = TOX21_p53_BLA_p5_viability: Viability Assessment in the Tox21 HCT-116 p53 Agonism Beta-lactamase Assay, Phase 5 (AID 2283600)
# Method in brief: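 Cells were plated at 4000/well, rested 5 h at 37C, then given compounds in DMSO (217-fold dilution) for 16 h at 37C, 5% CO2. Following the CCF4-AM beta-lactamase read, CellTiter-Glo was added and luminescence was read after 30 min at room temperature.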
# [7] = CCTE_Harrill_HTTr_Viability_MCF7: CCTE's 6-hour Cell Viability Assessment for the High-Throughput Transcriptomics (HTTr) Platform, in MCF-7 cells cultured in DMEM + 10% fetal bovine serum, Harrill Lab (AID 2284010; active means hit-call score of the fitted dose curve at least 0.9, where 1 is the maximum; inactive means score below 0.9)
# Method in brief: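 Viability measured through PI dye exclusion by high-content imaging at 6 h post-dosing.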
# [8] = CCTE_Harrill_HTTr_Apoptosis_MCF7: CCTE's 6-hour Apoptosis Assessment for the High-Throughput Transcriptomics (HTTr) Platform, in MCF-7 cells cultured in DMEM + 10% fetal bovine serum, Harrill Lab (AID 2284011; active means hit-call score of the fitted dose curve at least 0.9, where 1 is the maximum; inactive means score below 0.9)
# Method in brief: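 MCF-7 cells in DMEM + 10% fetal bovine serum were exposed to chemicals for 6 hours over an eight-point dilution series. Caspase-3/7 activation was imaged by high content imaging with CellEvent Caspase 3/7 Green; bidirectional fitting used DMSO as baseline.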
# [9] = target: Retinoic acid receptor RXR-alpha (Homo sapiens) (UniProt P19793); experiment: TOX21_TR_RXR_BLA_Agonist_Followup_ratio: Tox21 Thyroid Hormone Receptor beta Retinoid X Receptor alpha (RXRa) Agonism Beta-lactamase (BLA) Follow-Up Assay, Ratio (AID 2283968)
# Method in brief: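 This follow-up tests whether responses seen in the TR GH3 luciferase agonist screen are specific, using a GAL4-driven beta-lactamase reporter for RXRa in HEK293T cells. Compound exposure lasts 16 h; signal is the cleaved/uncleaved substrate ratio.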
# [10] = TOX21_TR_RXR_BLA_Agonist_Followup_viability: Viability Assessment in the Tox21 Thyroid Hormone Receptor beta Retinoid X Receptor alpha (RXRa) Agonism Beta-lactamase (BLA) Follow-Up Assay (AID 2283970)
# Method in brief: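 In qHTS format, RXRa-bla HEK293T cells (2,500/well) received compound for 16h. ATP content was then measured with CellTiter-Glo, and responses were fitted bidirectionally relative to DMSO controls.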
# [11] = UKN5_HCS_SBAD2_cell_viability: Viability Assessment in the University of Konstanz (UKN) Leist Lab Neurite Outgrowth Assay in human iPSC-derived immature Dorsal Root Ganglia Neurons (UKN5) (AID 2284056; active means hit-call score of the fitted dose curve at least 0.9, where 1 is the maximum; inactive means score below 0.9)
# Method in brief: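 iPSC-derived immature peripheral neurons (SBAD2) seeded on Matrigel with CHIR99021, SU5402 and DAPT, dosed 1 h later for 24 h. Viability from Hoechst H-33342 and calcein-AM live staining, high-content imaging; bidirectional fit versus DMSO.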
# [12] = UKN5_HCS_SBAD2_neurite_outgrowth: University of Konstanz (UKN) Leist Lab Neurite Outgrowth Assay in human iPSC-derived immature Dorsal Root Ganglia Neurons (UKN5) (AID 2284070; active means hit-call score of the fitted dose curve at least 0.9, where 1 is the maximum; inactive means score below 0.9); conditions: actives raise or lower the signal
# Method in brief: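 SBAD2 neurons, 24 h compound treatment, calcein-AM neurite area via HCS imaging; DMSO baseline, gain or loss of signal.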
# [13] = UKN2_HCS_IMR90_neural_migration: University of Konstanz (UKN) Leist Lab Neural Crest Cell Migration Assay in human induced IMR90 Pluripotent Stem Cells (UKN2) (AID 2284204; active means hit-call score of the fitted dose curve at least 0.9, where 1 is the maximum; inactive means score below 0.9); conditions: actives raise or lower the signal
# Method in brief: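 iPSC-derived IMR90 neural crest cells seeded around stoppers on PLO/laminin/fibronectin; migration started in N2-S medium with EGF/FGF, compounds added after 24 h for 24 h. Migration into cell-free area imaged after calcein-AM/Hoechst staining; bidirectional fit versus DMSO.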
# [14] = UKN4_HCS_LUHMES_neurite_outgrowth: University of Konstanz (UKN) Leist Lab Neurite Outgrowth Assay in human LUHMES cells (UKN4) (AID 2284206; active means hit-call score of the fitted dose curve at least 0.9, where 1 is the maximum; inactive means score below 0.9); conditions: actives raise or lower the signal
# Method in brief: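 2-day-differentiated LUHMES, 24 h cpd exposure, live calcein-AM + H-33342 stain, HCS fluorescence imaging of neurite area; DMSO = baseline, bidirectional fit.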
# [15] = UKN4_HCS_LUHMES_cell_viability: Viability Assessment in the University of Konstanz (UKN) Leist Lab Neurite Outgrowth Assay in human LUHMES cells (UKN4) (AID 2284232; active means hit-call score of the fitted dose curve at least 0.9, where 1 is the maximum; inactive means score below 0.9)
# Method in brief: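 Human dopaminergic-model LUHMES neurons were exposed to chemicals for 24 h after a 2-day differentiation. Viability was scored by imaging Hoechst H-33342 staining, with activity fitted in both directions relative to DMSO controls.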
# [16] = UKN2_HCS_IMR90_cell_viability: Viability Assessment in the University of Konstanz (UKN) Leist Lab Neural Crest Cell Migration Assay in human induced IMR90 Pluripotent Stem Cells (UKN2) (AID 2284233; active means hit-call score of the fitted dose curve at least 0.9, where 1 is the maximum; inactive means score below 0.9;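 further: viability of neural crest cells differentiated from IMR90 iPSC measured by calcein-AM fluorescence imaging; cells exposed to compound for 24 h after a 24 h migration phase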)
# Method in brief: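 Neural crest cells derived from IMR90 iPSC migrate into a stopper-free zone for 24 h in EGF/FGF medium, then are exposed to compound for 24 h. Viability assessed by calcein-AM and Hoechst staining with high-content imaging, fitted bidirectionally versus DMSO.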
# Chain of Cellular tumor antigen p53 (Homo sapiens) (P04637 whole entry, looked up): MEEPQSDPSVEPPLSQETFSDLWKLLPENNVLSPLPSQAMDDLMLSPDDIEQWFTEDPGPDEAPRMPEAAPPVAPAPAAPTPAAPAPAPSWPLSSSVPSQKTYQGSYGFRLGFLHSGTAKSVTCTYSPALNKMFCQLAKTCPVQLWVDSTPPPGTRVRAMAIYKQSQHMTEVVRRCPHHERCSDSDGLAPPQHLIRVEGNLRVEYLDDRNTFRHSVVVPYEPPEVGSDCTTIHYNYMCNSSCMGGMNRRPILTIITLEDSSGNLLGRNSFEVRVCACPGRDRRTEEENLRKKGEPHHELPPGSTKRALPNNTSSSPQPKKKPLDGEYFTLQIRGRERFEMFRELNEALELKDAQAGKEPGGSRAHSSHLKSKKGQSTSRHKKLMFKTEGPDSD
# Chain of Retinoic acid receptor RXR-alpha (Homo sapiens) (P19793 whole entry, looked up, the tested form may be a part): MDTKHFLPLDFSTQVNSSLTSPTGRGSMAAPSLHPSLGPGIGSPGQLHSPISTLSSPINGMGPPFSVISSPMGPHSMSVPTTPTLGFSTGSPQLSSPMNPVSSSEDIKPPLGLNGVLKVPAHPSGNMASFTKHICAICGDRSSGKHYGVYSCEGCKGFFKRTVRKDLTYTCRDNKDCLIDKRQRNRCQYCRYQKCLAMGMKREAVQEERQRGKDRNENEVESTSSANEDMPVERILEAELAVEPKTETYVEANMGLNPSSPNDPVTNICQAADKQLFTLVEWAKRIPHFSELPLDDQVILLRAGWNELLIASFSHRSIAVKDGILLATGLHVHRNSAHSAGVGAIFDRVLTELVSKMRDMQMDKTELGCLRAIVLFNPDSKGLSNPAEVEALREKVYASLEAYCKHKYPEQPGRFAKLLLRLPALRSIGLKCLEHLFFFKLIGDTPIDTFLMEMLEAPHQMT
compound,measurement,setting,value
N#C/C=C/C#N,outcome,[1],inactive
same,AC50,[2],93.4 µM (active)
same,outcome,[3],inactive
COc1ccc2c(c1)C13CCCC[C@@H]1C(C2)N(C)CC3 (some centres not stated),outcome,[1],inactive
same,outcome,[2],inactive
same,outcome,[4],inactive
same,outcome,[3],inactive
[O-][Br+2]([O-])O,outcome,[1],inactive
same,outcome,[2],inactive
same,outcome,[4],inactive
same,outcome,[5],inactive
CC(Cc1ccccc1)NC=O (configuration not stated),outcome,[1],inactive
same,outcome,[2],inactive
same,outcome,[4],inactive
same,outcome,[3],inactive
same,outcome,[6],inactive
same,outcome,[5],inactive
[Cl][Sn]([Cl])([Cl])[Cl],outcome,[1],inactive
same,outcome,[2],inactive
same,outcome,[4],inactive
same,outcome,[3],inactive
same,outcome,[6],inactive
same,outcome,[5],inactive
O=[N+]([O-])c1ccc(CCl)cc1,outcome,[1],inactive
same,outcome,[2],inactive
same,outcome,[4],inactive
same,outcome,[3],inactive
same,outcome,[6],inactive
same,outcome,[5],inactive
C[C@H]1CNCCc2ccc(Cl)cc21,outcome,[1],inactive
same,outcome,[2],inactive
same,outcome,[4],inactive
same,outcome,[5],inactive
CNCC(=O)c1ccc(O)c(O)c1,outcome,[1],inactive
same,outcome,[2],inactive
same,outcome,[4],inactive
same,outcome,[6],inactive
C[C@]12CC[C@H]3[C@@H](CCC4=C(O)C(=O)CC[C@@H]43)[C@@H]1CC[C@@H]2OC(=O)CCC1CCCC1,outcome,[1],inactive
same,outcome,[2],inactive
same,outcome,[4],inactive
same,outcome,[5],inactive
BrC(Br)Br,outcome,[1],inactive
same,outcome,[2],inactive
same,outcome,[4],inactive
same,outcome,[3],inactive
same,outcome,[6],inactive
same,outcome,[5],inactive
same,outcome,[7],inactive
same,outcome,[8],inactive
CCCC(C)(COC(N)=O)COC(N)=O,outcome,[1],inactive
same,outcome,[2],inactive
same,outcome,[4],inactive
same,outcome,[3],inactive
same,outcome,[6],inactive
same,outcome,[5],inactive
CN1C(=O)CN=C(c2ccccc2)c2cc([N+](=O)[O-])ccc21,outcome,[1],inactive
same,outcome,[2],inactive
same,outcome,[4],inactive
same,outcome,[3],inactive
same,outcome,[6],inactive
CCCCCCBr,outcome,[1],inactive
same,outcome,[2],inactive
same,outcome,[4],inactive
same,outcome,[3],inactive
same,outcome,[5],inactive
N[C@@H](Cc1ccc(Oc2cc(I)c(O)c(I)c2)c(I)c1)C(=O)O,outcome,[1],inactive
same,outcome,[2],inactive
same,outcome,[4],inactive
same,outcome,[3],inactive
same,outcome,[9],inactive
same,outcome,[10],inactive
C(COCC1CO1)OCC1CO1 (configuration not stated),outcome,[1],inactive
same,outcome,[2],inactive
same,outcome,[3],inactive
same,outcome,[6],inactive
same,outcome,[5],inactive
CCCCCCCCCCCCCCCCn1cc[n+](C)c1,AC50,[1],51.5 µM (active) and 29.9 µM (active) and 17.5 µM (active)
same,AC50,[2],9.54 µM (active)
same,outcome,[2],inactive
same,AC50,[5],71.6 µM (active) and 77.7 µM (active) and 60.1 µM (active)
same,outcome,[5],inactive
CC(CCc1ccccc1)NC(C)C(O)c1ccc(O)cc1 (configuration not stated),outcome,[1],inactive
same,outcome,[2],inactive
CN1CCCC(=C(c2cccs2)c2cccs2)C1,outcome,[1],inactive
same,outcome,[2],inactive
CCOC(=O)c1ncn2c1CN(C)C(=O)c1c(I)cccc1-2,outcome,[1],inactive
same,outcome,[2],inactive
same,outcome,[4],inactive
same,outcome,[3],inactive
same,outcome,[5],inactive
CC(=O)Oc1ccc2c3c1O[C@H]1[C@@H](OC(C)=O)C=C[C@H]4[C@@H](C2)N(C)CC[C@@]341,outcome,[1],inactive
same,outcome,[2],inactive
same,outcome,[4],inactive
same,outcome,[3],inactive
same,outcome,[6],inactive
same,outcome,[5],inactive
same,outcome,[11],inactive
same,outcome,[12],inactive
same,outcome,[13],inactive
same,outcome,[14],inactive
same,outcome,[15],inactive
same,outcome,[16],inactive
c1ccc2c(c1)Sc1ccccc1N2C[C@@H]1CN2CCC1CC2,outcome,[1],inactive
same,outcome,[2],inactive
same,outcome,[4],inactive
same,outcome,[3],inactive
same,AC50,[5],43.6 µM (active)
CCCN1CCC[C@H](c2cccc(O)c2)C1,outcome,[1],inactive
same,outcome,[2],inactive
same,outcome,[3],inactive
same,outcome,[5],inactive
CCS(=O)(=O)C(C)(C)S(=O)(=O)CC,outcome,[1],inactive
same,outcome,[2],inactive
same,outcome,[3],inactive
same,outcome,[5],inactive
CN1c2ccccc2C(NCCCCCCC(=O)O)c2ccc(Cl)cc2S1(=O)=O (configuration not stated),outcome,[1],inactive
same,outcome,[2],inactive
same,outcome,[3],inactive
same,outcome,[5],inactive
CCN,outcome,[1],inactive
same,outcome,[2],inactive
same,outcome,[3],inactive
same,outcome,[5],inactive
Cc1c(N)nc([C@H](CC(N)=O)NC[C@H](N)C(N)=O)nc1C(=O)N[C@H](C(=O)N[C@H](C)[C@@H](O)[C@H](C)C(=O)N[C@H](C(=O)NCCc1nc(-c2nc(C(=O)NCCC[S+](C)C)cs2)cs1)[C@@H](C)O)[C@@H](O[C@@H]1O[C@@H](CO)[C@@H](O)[C@H](O)[C@@H]1O[C@H]1O[C@H](CO)[C@@H](O)[C@H](OC(N)=O)[C@@H]1O)c1cnc[nH]1,AC50,[1],195 nM (active) and 1.16 µM (active)
same,AC50,[2],98.3 nM (active) and 922 nM (active)
same,AC50,[3],86.5 nM (active) and 808 nM (active)
same,AC50,[5],219 nM (active) and 730 nM (active)
CN1CCc2cc3c(cc2C1O)OCO3 (configuration not stated),AC50,[1],46.3 µM (active)
same,AC50,[2],61.2 µM (active)
same,AC50,[3],46.3 µM (active)
same,outcome,[6],inactive
same,AC50,[5],46.3 µM (active)
CC(NC(C)(C)C)C(=O)c1cccc(Cl)c1 (configuration not stated),outcome,[1],inactive
same,outcome,[2],inactive
same,outcome,[5],inactive
NCC1(CC(=O)O)CCCCC1,outcome,[1],inactive
same,outcome,[2],inactive
same,outcome,[3],inactive
same,outcome,[5],inactive
O=C(Cl)C(Cl)Cl,outcome,[1],inactive
same,outcome,[2],inactive
same,outcome,[3],inactive
same,outcome,[6],inactive
same,outcome,[5],inactive
COc1ccc(C(=O)c2c(C)n(CCN3CCOCC3)c3ccccc23)cc1,outcome,[1],inactive
same,outcome,[2],inactive
same,outcome,[3],inactive
same,outcome,[5],inactive
CCCC[N+]1(C)CCCC1 (tested in a mixture with another compound),outcome,[1],inactive
same,outcome,[2],inactive
same,outcome,[3],inactive
same,AC50,[5],86.9 µM (active)
